High-throughput results as filed in PubChem.
DT40 TDP1 CPT = DT40-hTDP1 cell growth loss with CPT; Potency, µM (series often up to 46.2 µM), for inactives: at the top dose activity change, negative = growth inhibition, hits mostly inhibitors; AID 686979; chicken DT40 Tdp1-/-;hTDP1 cells + 20 nM CPT, ATP luminescence, 48 h; 12% of 420,000 active; also: potency is read from the fitted curve at half-maximal effect; nearly all actives have a fitted effect of over 55% in size
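Cell growth measured by CellTiter-Glo luminescence after a minimum 48 h, 37 C compound exposure with 20 nM CPT in Tdp1-knockout DT40 cells stably expressing hTDP1, seeded 400/well; qHTS titration format.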
ALOX12 inh = inhibitors of human 12S-lipoxygenase ALOX12 | AID 1671190 | Potency, µM (highest dose often 108 µM), for the others: at the top dose activity change, negative = inhibition, hits mostly inhibitors | 1.1% of 580,000 active | purified 12hLO, xylenol orange hydroperoxide absorbance | P18054; also: potency is read from the fitted curve at half-maximal effect
Target sequence (P18054 whole entry, looked up): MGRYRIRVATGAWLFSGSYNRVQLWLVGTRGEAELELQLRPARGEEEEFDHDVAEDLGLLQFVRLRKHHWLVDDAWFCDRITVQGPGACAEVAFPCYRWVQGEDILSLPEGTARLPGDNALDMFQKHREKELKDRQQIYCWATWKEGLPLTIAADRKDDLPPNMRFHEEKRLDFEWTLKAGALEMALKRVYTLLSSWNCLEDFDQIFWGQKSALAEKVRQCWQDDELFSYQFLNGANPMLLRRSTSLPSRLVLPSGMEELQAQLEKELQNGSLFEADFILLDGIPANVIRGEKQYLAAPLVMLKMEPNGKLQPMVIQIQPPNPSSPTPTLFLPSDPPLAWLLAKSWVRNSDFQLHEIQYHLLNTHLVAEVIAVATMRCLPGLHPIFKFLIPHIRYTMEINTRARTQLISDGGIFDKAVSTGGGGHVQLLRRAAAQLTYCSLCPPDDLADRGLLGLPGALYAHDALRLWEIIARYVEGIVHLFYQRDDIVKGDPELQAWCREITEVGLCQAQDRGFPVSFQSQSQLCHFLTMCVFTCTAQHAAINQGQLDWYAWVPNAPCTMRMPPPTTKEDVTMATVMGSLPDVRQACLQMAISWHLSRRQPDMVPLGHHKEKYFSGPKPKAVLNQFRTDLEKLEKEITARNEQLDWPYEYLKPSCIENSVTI
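Purified human 12hLO at 150 nM in 25 mM Hepes, 0.01% Triton X-100, pH 7.0, preincubated 15 min at room temperature with compound. Reaction started with 40 uM arachidonic acid, 30 min at room temperature. Hydroperoxide measured by Fe-xylenol orange, 573/405 nm absorbance ratio.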
HT1080 IDH1KD tx = HT-1080 IDH1 knockdown cell toxicity (counter line). HT-1080 IDH1 knockdown viability, ATP luminescence, 48 h. Potency, µM (top dose mostly 46.1 µM), inactives show top-dose activity, negative = toxicity, hits mostly cytotoxic. 2% of 360,000 active;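 also: potency is read from the fitted curve at half-maximal effect; 0% = DMSO wells and -100% = cell-free medium wells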
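% activity derives from luminescence (CellTiter-Glo), normalised to DMSO and no-cell wells. HT-1080-IDH1KD cells, 750/well, had 48 h compound exposure at 37 °C.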
IL-1B inflam inh = inflammasome signaling inhibition, IL-1 beta readout; AID 743279; THP-1 LPS/ATP IL-1B secretion, AlphaLISA, 16 h; active compounds read low; activity change, % at 57.5 µM; 4.7% of 360,000 active; in the data active = activity change below about -50%; inconclusive = mostly about -30% to -49%
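Secreted IL-1B measured by AlphaLISA bead assay after 16 h compound exposure of THP-1 cells; compounds (final up to 57.5 uM) added 1 h before LPS (250 ng/mL) and ATP (1.25 mM) stimulation; lower signal means less secretion.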
TDP1 cell noCPT = qHTS for Inhibitors of human tyrosyl-DNA phosphodiesterase 1 (TDP1): qHTS in cells in absence of CPT. DT40 Tdp1-/- hTDP1 cells, no CPT, ATP luminescence, 48 h. Potency, µM (doses to about 46.2 µM), for inactives: top-dose activity change, negative = growth inhibition, usual class: inhibitors. 15% of 420,000 active. AID 686978, 2013; also: potency is read from the fitted curve at half-maximal effect; nearly all actives have a fitted effect of over 55% in size
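Compound effects on proliferation are scored in DT40 Tdp1-/-;hTDP1 cells in the absence of CPT. ATP levels (CellTiter-Glo luminescence) are recorded after a ≥48 hr, 37 °C incubation.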
HT1080NT lethal = kills 2HG-producing HT-1080-NT fibrosarcoma cells. Potency, µM (top dose mostly 46.1 µM), without a hit: at the highest dose activity, negative = less viability, most hits filed as cytotoxic. 1.6% of 360,000 active. HT-1080-NT fibrosarcoma viability, CellTiter-Glo ATP luminescence, 48 h;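 also: NT is the 2HG producing partner of a matched IDH1 knockdown line; potency is read from the fitted curve at half-maximal effect; 0% = DMSO-treated cells and -100% = media-only wells without cells; nearly all actives have a fitted effect of over 55% in size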
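Read-out is CellTiter-Glo luminescence after 10 minutes at room temperature, following 48 hours' compound treatment of HT-1080-NT cells (750 cells/well, RPMI, 5% FBS, 37 degrees C).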
* marks the source's active call; other numbers are inactive results; ? = inconclusive; / = not tested or not shown; [ ] = another dose, or the depositor's remark. This excerpt belongs to a sample that is enriched for hits. Unless noted, calls follow the shape of the dose curve; as a rule, active = well fitted curve in the direction sought with a large enough effect; inconclusive = small, poorly fitted or top-dose-only effect, or another doubt; inactive = no such curve, though single readings can be large; an effect the other way counts as inactive or inconclusive. Unless noted, % is scaled to controls: 0 for no effect and ±100 for the full control effect.

SMILES	DT40 TDP1 CPT	ALOX12 inh	HT1080 IDH1KD tx	IL-1B inflam inh	TDP1 cell noCPT	HT1080NT lethal
COC(=O)c1ccc(Nc2cc(C)nc3ccccc23)cc1	?	-3.2%	20.6µM*	-97.3*	18.4µM*	18.4µM*
COc1ccc(C23CC4CC(C2)CC(c2ccc(OC)c(C(=O)NC(C)C)c2)(C4)C3)cc1C(=O)NC(C)C	/	18.8%	/	/	/	/
O=S(=O)(NCc1ccncc1)c1ccc(Br)s1	1.84µM*	2.3%	-11.6%	-9.0	2.59µM*	-8.7%
Cc1ccnc(NC(=O)COc2ccc3oc4c(c3c2)CCCC4)c1	?	0.0%	-26.2%	-28.9	11.6µM*	-13.5%
Cc1ccccc1-c1cc2nc(NCCCN(C)C)n(C)c(=O)c2s1	?	-21.9%	?	-81.5*	?	?
CCn1c(SCc2ccc(Cl)c(Cl)c2)nnc1C(C)NC(=O)c1ccc(OC)cc1 (stereo not drawn)	16.4µM*	-8.4%	5.4%	-7.5	16.4µM*	5.7%
Cc1cccc(N2CCN(C(=O)CCC(=O)N3CC(C)Oc4ccccc43)CC2)c1C (stereo not drawn)	16.4µM*	6.4%	-9.1%	-18.3	13µM*	-25.9%
COc1ccc(C(C)NC(=O)C2(c3ccc(NS(C)(=O)=O)cc3)CCCCC2)cc1 (stereo not drawn)	/	22.1%	/	/	/	/
CCCCN(CC)CCNC(=O)c1nn(-c2ccc(OC)cc2)c(=O)c2c1c1ccccc1n2C	?	-24.8%	-12.3%	14.4	?	-3.7%
Cc1cc(Cl)c(C(=O)Nc2cccc(C(F)(F)F)c2)c(C)n1	-28.1%	?	-11.5%	-53.7*	-28.5%	-15.7%
Cc1ccc(-c2n[nH]c(=S)c3ccccc23)cc1	?	26.3%	-0.9%	27.4	?	8.5%
CCc1c(C(=O)Nc2ccc(OC)cc2OC)csc1C	/	41.1%	/	/	/	/
COCC(=O)Nc1ccc(-c2nc3ccccc3o2)cc1	/	-18.2%	/	/	/	/
COc1cccc(C(=O)Nc2ccccc2N2CCN(C(=O)c3ccccc3)CC2)c1	?	3.6%	-1.7%	-22.8	20.6µM*	1.0%
COCCn1c(C)cc(C(=O)CSc2nc3ccccc3c(=O)[nH]2)c1C	16.4µM*	-23.4%	?	8.3	14.6µM*	-8.6%
CNC(C)c1c(F)cccc1F (stereo not drawn)	/	4.7%[12.5 µM]	/	/	/	/
CN1CCCCC12Cc1ccccc1CN(C(=O)c1ccccc1)C2 (stereo not drawn)	/	1.3%[6.33 µM]	/	/	/	/
COc1ccc(N(C(=O)c2ccc(Br)o2)C2C=CS(=O)(=O)C2)cc1 (stereo not drawn)	13µM*	4.6%	-2.1%	4.1	13µM*	4.9%
COc1cc(SC)ccc1C(=O)OCC(=O)NCc1cccs1	/	7.8%	/	/	/	/
Cc1cccc(-n2cnc3cc(C(=O)NCc4ccccc4Cl)ccc32)c1	16.4µM*	-6.8%	/	/	?	/
COc1ccc(-c2nc(CNS(=O)(=O)c3cccc(F)c3)cs2)cc1	-76.2%	-19.9%	/	/	14.6µM*	/
O=C(NCc1cccnc1)c1ccc(COc2ccccc2Cl)o1	?	-2.1%	-5.3%	0.0	13µM*	?
COC(=O)C1CC23C=CCN4CCC5(c6ccccc6NC15C2C)C43 (stereo not drawn)	1.03µM*	?	0.731µM*	38.1	1.3µM*	0.581µM*
CN(C)c1ccc(/C=N/NC(=O)c2ccc(N(C)C)cc2)cc1	/	-43.2%	/	/	/	/
Cc1cc(NC(=O)c2ccco2)ccc1NC(=O)c1ccco1	?	?	-25.9%	-9.8	?	?
SMILES	DT40 TDP1 CPT	ALOX12 inh	HT1080 IDH1KD tx	IL-1B inflam inh	TDP1 cell noCPT	HT1080NT lethal
CC(=O)Oc1ccc(OC(C)=O)c(SCCCCCN2CCOCC2)c1	?	?	?	0.0	3.66µM*	?
CC(=O)N1[C@@H]2c3ccc(-c4cccnc4)c(=O)n3C[C@@H]2[C@@H](CO)[C@@H]1C(=O)NCc1ccccc1Cl	/	-30.1%	/	/	/	/
COc1cc(C(=O)NNC(=O)c2ccc(NC(C)=O)cc2)cc(OC)c1OC	-8.6%	6.3%	16.2%	-7.9	-13.6%	27.2%
CCC(CC)NC(=O)CN1CCN(c2ccc(C(F)(F)F)cn2)CC1	/	-16.5%	/	/	/	/
CCOc1ccc(-c2c(C)nn3c(C)c(C(=O)Nc4cc(C)cc(C)c4)cnc23)cc1OCC	?	-12.6%	/	/	?	/
C[n+]1ccc(/C=C/c2ccc([N+](C)(C)C)cc2)c2ccccc21	0.141µM*	/	/	/	0.159µM*	/
Cc1nc2ccccc2nc1SCC(=O)c1ccccc1	?	-14.7%	-6.4%	15.1	7.31µM*	1.5%
CCOC(=O)C1CCCN(c2ncnc3c2cnn3-c2cccc(C)c2)C1 (stereo not drawn)	-11.6%	2.3%	17.8%	5.5	-9.9%	8.6%
O=C(O)CCCCNCc1ccccc1	-11.2%	6.2%	-1.7%	1.1	-7.1%	7.9%
CC1=C(C)/C(=N\OS(=O)(=O)c2ccc(C)cc2)C=CC1=O	0.581µM*	?	6.51µM*	-102.8*	0.651µM*	13µM*
O=C(c1ccco1)N1CCN(Cc2nc3ccc([N+](=O)[O-])cc3c(=O)n2-c2ccccc2F)CC1	?	12.9%	-14.3%	69.9	8.2µM*	-11.9%
Cn1c(=S)oc2ccccc21	24.4%	241.9%	10.2%	3.3	-5.2%	14.5%
COc1ccc(-n2c(CN3CCN(c4ccccn4)CC3)nc3ccc([N+](=O)[O-])cc3c2=O)c(OC)c1	?	53.6%	0.1%	-23.0	20.6µM*	-0.6%
Cc1nn(CC(=O)NCc2cc3ccccc3[nH]2)c(C)c1[N+](=O)[O-]	-25.7%	-21.9%	-3.2%	-65.2*	-20.5%	-0.3%
COc1cc(/C=N/Nc2nncn2/N=C/c2ccc(O)c(OC)c2)ccc1O	?	8.3%	14.6µM*	17.0	?	20.6µM*
COCCOCC(=O)N1CCC2(CC1)CC(N1CCCCC1)CCO2 (stereo not drawn)	/	35.7%	/	/	/	/
Cn1c(C(=O)N2CCN(c3cccc(C(F)(F)F)c3)CC2)cc2sccc21	-29.7%	-33.5%	?	-6.5	?	-1.2%
